Results as given in PubChem BioAssay AID720690 (Broad Institute, 2013).
Potency and affinity values are given separately. Calls of active or inactive are those of the source.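 Rule for the calls: active = every repeat run showing a signal drop whose fitted half-maximal concentration is at most twice the top tested concentration; inconclusive = repeat runs disagree, or flat partial drop, or poor fit; inactive = the rest.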

assay: general mammalian cell viability loss – activator set, cherry-pick, cytotoxicity control for miR-122 modulator project, dose response (AID 720690); conditions: HEK293T viability, CellTiter-Glo luminescence, 48 h; series mostly up to 26 µM

SMILES | outcome
O=C(NC[C@H]1[C@H](c2ccccc2)[C@H](CO)N1CC1CCCC1)c1ccncc1 | inactive
Clc1ccc(CSc2nnc(-c3ccncc3)o2)c(Cl)c1 | inactive
Cc1noc(C)c1NC(=O)N(C)C[C@@H]1Oc2cc(C#CCC3CCCC3)ccc2S(=O)(=O)N([C@@H](C)CO)C[C@@H]1C | inactive
CCCCN1C=C(C(=O)OC)C(c2ccccc2C(F)(F)F)C(C(=O)OC)=C1 | inactive
CN1C(=O)c2cc(NC(=O)c3cccs3)ccc2OC[C@H]2O[C@@H](CC(=O)NCCN3CCCCC3)CC[C@H]21 | inactive
Cc1ccnc(Nc2nc(-c3c(C)nc4sccn34)cs2)c1 | inactive
CCOc1cc(C(=O)NC(C)COC)cc(OCC)c1OCC (centres undefined) | inactive
CCCNC(=O)C[C@@H]1CC[C@@H]2[C@@H](COc3ccc(NS(=O)(=O)c4ccccc4C)cc3C(=O)N2C)O1 | inactive
CNC(=O)C[C@@H]1CC[C@@H]2[C@@H](COc3ccc(NC(=O)c4ccccc4F)cc3C(=O)N2C)O1 | inactive
CCOc1ccc2nc(NS(=O)(=O)c3cccs3)sc2c1 | inactive
CO[C@@H]1CN(C)C(=O)c2cc(NC(=O)c3cccc(Oc4ccccc4)c3)ccc2OC[C@H](C)NC[C@@H]1C | inactive
Cc1ccc(C2CC(C(F)(F)F)n3nc(C(=O)NCc4ccco4)cc3N2)cc1 (centres undefined) | inactive
CC(=O)N1[C@@H](CO)[C@@H](c2ccccc2)[C@@H]1CNC(=O)CN1CCOCC1 | inactive
COc1ccc(NC(=O)Cn2nnc(C(=O)NCc3ccccc3OC)c2N)cc1Cl | inactive
CC(C)CC#Cc1ccc2c(c1)O[C@H](CN(C)C(=O)c1cnccn1)[C@H](C)CN([C@H](C)CO)S2(=O)=O | inactive
CCN(C[C@@H]1[C@@H](c2ccccc2)[C@@H](CO)N1S(C)(=O)=O)C(=O)C1CC1 | inactive
CN1C(=O)c2cc(NC(=O)Nc3ccccc3F)ccc2OC[C@@H]2O[C@@H](CC(=O)NCc3ccc(-c4ccccc4)cc3)CC[C@H]21 | inactive
C[C@H](CO)N1C[C@H](C)[C@@H](CN(C)Cc2ccc(-c3ccccc3)cc2)Oc2ncc(C#CCN(C)C)cc2C1=O | inactive
CC(=O)N1[C@H](CN(C(=O)c2ccc(F)cc2)C(C)C)[C@@H](c2ccccc2)[C@@H]1CO | inactive
COCC(=O)Nc1ccc2c(c1)C(=O)N(C)[C@@H]1CC[C@@H](CC(=O)NCc3ccc(OC)cc3)O[C@H]1CO2 | inactive

SMILES | outcome
CC(=O)c1cccc(S(=O)(=O)NCC2CCCCC2)c1 | inactive
C/C=C/c1ccc([C@H]2[C@@H](CO)N(Cc3ccccn3)[C@@H]2CNC(=O)CC)cc1 | inactive
CN(c1ccccc1)S(=O)(=O)c1ccc(C(=O)Nc2cccc(S(=O)(=O)N3CCOCC3)c2)cc1 | inactive
CCNC(=O)C[C@@H]1CC[C@H]2[C@H](COc3ccc(NC(=O)c4ccccc4)cc3C(=O)N2C)O1 | inactive
CCC(=O)N1[C@H](CO)[C@H](c2ccccc2)[C@@H]1CN(C(C)C)S(C)(=O)=O | inactive
O=C(c1ccco1)N1CCN(C2CC(=O)N(c3ccccc3)C2=O)CC1 (centres undefined) | inactive
CCn1nnnc1SCC(=O)Nc1nnc(C(C)C)s1 | inactive
COc1cccc(C(=O)Nc2ccc3c(c2)C(=O)N(C)[C@@H]2CC[C@@H](CC(=O)N[C@H](C)c4ccccc4)O[C@@H]2CO3)c1 | inactive
CNC(=O)C[C@@H]1CC[C@@H]2[C@H](COc3ccc(NC(=O)Nc4cccc(C)c4)cc3C(=O)N2C)O1 | inactive
CCC(=O)NC[C@@H]1[C@@H](c2ccc(C3=CCCC3)cc2)[C@@H](CO)N1C(C)=O | inactive
C/C=C/c1ccc([C@@H]2[C@@H](CN(C(=O)COC)C(C)C)N(C(C)=O)[C@H]2CO)cc1 | inactive
C/C=C/c1ccc([C@@H]2[C@@H](CO)N[C@@H]2CN(C(=O)C2CCC2)C(C)C)cc1 | inactive
COc1ccc(CCNC(=O)c2c(C)cc(=O)oc2C)cc1OC | inactive
OC[C@H]1[C@@H](c2ccccc2)[C@H](CNCC2CCC2)N1CC1CC1 | inactive
CCC(=O)N1[C@H](CO)[C@H](c2ccccc2)[C@@H]1CN(CC)C(=O)c1ccccc1 | inactive
C[C@@H]1CN([C@@H](C)CO)C(=O)c2cccc(NS(C)(=O)=O)c2O[C@H]1CN(C)S(=O)(=O)c1ccc(Cl)cc1 | inactive
CCC(=O)Nc1ccc2c(c1)C(=O)N(C)[C@@H]1CC[C@H](CC(=O)NCCN3CCCCC3)O[C@H]1CO2 | inactive
C[C@H]1CN([C@@H](C)CO)C(=O)c2cc(-c3ccc(C#N)cc3)cnc2O[C@H]1CN(C)C(=O)Nc1ccc(C(F)(F)F)cc1 | inactive
CCN(C[C@@H]1[C@@H](c2ccccc2)[C@@H](CO)N1C(=O)COC)S(C)(=O)=O | inactive
